The campaign covered roughly 320,000 compounds. About 2,100 (0.66%) were called active.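 Rule for the calls: active = inhibition above the mean inhibition of all tested compounds plus 3 SD, set per campaign (cut at about 40% in these data); inactive = the rest.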 For the sample, actives were picked, then their nearest neighbours and some compounds at random.

Induced myeloid leukemia cell differentiation protein Mcl-1 (Homo sapiens), sequence (Q07820 whole entry, looked up): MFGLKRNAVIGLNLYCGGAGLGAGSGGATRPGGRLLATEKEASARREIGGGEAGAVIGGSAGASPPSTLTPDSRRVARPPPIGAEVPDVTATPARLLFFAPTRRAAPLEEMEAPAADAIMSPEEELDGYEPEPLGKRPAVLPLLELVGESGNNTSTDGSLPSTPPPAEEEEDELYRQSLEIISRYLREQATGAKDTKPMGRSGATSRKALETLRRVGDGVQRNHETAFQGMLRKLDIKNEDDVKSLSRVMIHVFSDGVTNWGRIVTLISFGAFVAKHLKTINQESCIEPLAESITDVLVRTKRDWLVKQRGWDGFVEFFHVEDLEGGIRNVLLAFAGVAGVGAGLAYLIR

The experiment has as its target Induced myeloid leukemia cell differentiation protein Mcl-1 (Homo sapiens) (UniProt Q07820). Nature of the experiment: inhibitors of MCL1 binding to BIM-BH3, primary screen, biochemical, fluorescence polarization (AID 2057).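 Note: 0% = DMSO wells and 100% = unlabeled Bim-BH3 peptide control; higher means more loss of mP so more displacement of Bim peptide.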 Conditions: GST-MCL1 / FITC-Bim-BH3 fluorescence polarization; at 10.9 µM; hits give high values.
As for `O=C(NCCCCc1ccccc1)C1CC(c2ccc([N+](=O)[O-])cc2)=NO1` (stereo not given), the inhibition was 12.6% (inactive).

For `Cc1nn(-c2ccc([N+](=O)[O-])cc2)c(N)c1-c1ccccc1`, the inhibition is -34.6% (inactive).

For `Cc1ccc(-c2nc(SCC(=O)Nc3ccccc3OC(F)F)c3c(C)c(C(=O)O)sc3n2)cc1`, the inhibition was 54.1% (active).

On to `C=CCn1c(=S)[nH]c2scc(-c3ccco3)c2c1=O`, for which the inhibition is 67.4% (active).

In the case of `C#CCOCCOCCOCCNc1nc(N2CCN(C(=O)CCCCCCCCCCNC(=O)[C@H](CCCCN)n3cc(C)nn3)CC2)nc(N2CCN(C(=O)CCCCCCCCCCNC(=O)[C@H](CO)n3cc(CCCSC)nn3)CC2)n1`, the inhibition was 14.4% (inactive).

On to `CSCCC(NC(=O)c1ccc(Cl)cc1Cl)C(=O)NNC(=O)c1csc(N2CCOCC2)n1` (stereo not given), for which the inhibition is 12.3% (inactive).

With `O=C(CNC(=O)C1COc2ccccc2O1)N/N=C/c1cc(Br)c(O)c(Br)c1` (stereo not given), the inhibition was 10.8% (inactive).

As to `CCCSc1ncccc1C(=O)O`, the inhibition is -3.51% (inactive).

Turning to `CC1(C)CC(=O)C2=C(C1)NCN(CCCN1CCOCC1)C2`, the inhibition was -0.98% (inactive).

Regarding `CCCC(C(=O)OCCN(CC)CC)(c1ccccc1)c1ccccc1`, the inhibition was -3.08% (inactive).

In the case of `COCCOC(=O)c1sc(=S)n(CCOC)c1N`, the inhibition is 105% (active).

Consider `N/C(=N\OC(=O)CCc1ccccc1)c1ccc(Cl)cc1`, for which the inhibition is 64.4% (active).

For `COc1ccccc1NC(=O)CSc1nc2sc3c(c2c(=O)n1-c1ccccc1)CCN(C)C3`, the inhibition was -0.79% (inactive).

Turning to `O=C(CCS(=O)(=O)c1ccc(Br)cc1)NCCc1ccc(Cl)cc1`, the inhibition is -2.54% (inactive).

Consider `Cc1nc2cc(NC(=O)NCc3ccccc3)ccc2o1`, for which the inhibition is -6.46% (inactive).

Take `CSc1ccccc1C(=O)OCC(=O)N1CCN(C(C)=O)CC1`: the inhibition is 1.83% (inactive).

For the compound `COc1ccc(N2CC(C(=O)N[C@@H](C)C(=O)N3CCCCC3)CC2=O)cc1` (stereo not given in full), the inhibition was 3.6% (inactive).

As to `Cc1cc(C)n(-c2nnc(C)n2NC(=O)c2cccc(Cl)c2)n1`, the inhibition is -1.3% (inactive).

As for `COc1cccc(NC(=O)C2C(c3ccccc3)C2(Cl)Cl)c1` (stereo not given), the inhibition is 6.86% (inactive).

Regarding `CCOC(=O)c1ccc(NC(=O)Cn2cnc3cc(C)c(C)cc32)cc1`, the inhibition was 5.35% (inactive).

As for `CCN(CC(=O)Nc1ccccc1C(F)(F)F)C(=O)CSCc1c(C)noc1C`, the inhibition was -5.73% (inactive).

`O=C(NC1CCCCC1)N1CCc2[nH]c3ccccc3c2C1`: the inhibition was 7.44% (inactive).

On to `C=CCOc1cccc(C2C(C(=O)c3ccc(C)o3)=C(O)C(=O)N2c2nnc(C)s2)c1` (stereo not given), for which the inhibition was 81.2% (active).

For `Cc1cc(C)c2c(-n3cccc3)c(C(=O)NNS(=O)(=O)c3ccc(F)cc3)sc2n1`, the inhibition was 13.1% (inactive).

Consider `O=c1[nH]n2c(-c3ccccc3)nc(O)c2c2ccccc12`, for which the inhibition was -5.68% (inactive).

As to `C=CCc1ccccc1OCC(=O)N/N=C/c1ccccc1OCC`, the inhibition is -1.1% (inactive).

`C=CCOc1cccc(C2C(C(=O)c3ccc(C)o3)=C(O)C(=O)N2CCCn2ccnc2)c1` (stereo not given): the inhibition was -4.11% (inactive).

For the compound `CCCn1c(C(C)Nc2nc(-c3ccc(C)cc3)cs2)nc2cc(Cl)c(N3CCCCC3)cc21` (stereo not given), the inhibition is 5.75% (inactive).

For the compound `CCC(CC)c1nnc(NC(=O)/C=C/c2ccco2)s1`, the inhibition is -2.29% (inactive).

With `CCN1CCN(CC(=O)c2cc(OC)c(OC)c(OC)c2)CC1`, the inhibition is 0.87% (inactive).

Consider `CCC(C)CN1CCC(CO)(Cc2ccccc2Cl)CC1` (stereo not given), for which the inhibition was 0.34% (inactive).

For the compound `Nc1cccc2c1C(=O)N(Cc1nnc(-c3ccccc3Br)o1)C2=O`, the inhibition is 54.3% (active).

Turning to `O=C(Cc1ccc(-n2c(=O)c3sccc3n(Cc3ccc(F)cc3)c2=O)cc1)NCc1ccco1`, the inhibition was -2.64% (inactive).

Take `CCCN1CC=C2C(C#N)=C(N)C(C#N)(C#N)C(c3cc(OC)ccc3OC)C2C1` (stereo not given): the inhibition was 68.3% (active).

Regarding `CCCN1C2=C(C(=O)CCC2)C(c2ccc(O)c(Br)c2)C2=C1CCCC2=O`, the inhibition was 43.5% (active).

As to `CCN(CC(=O)NCc1cccs1)c1nnnn1-c1ccccc1`, the inhibition was 3.16% (inactive).

As for `CC1(OC(=O)C2CCCC2)C(=O)C=C2C=C(c3ccc(C#N)cc3)OC=C2C1=O` (stereo not given), the inhibition was 26.9% (inactive).

With `Nc1ccc(C(=O)OCC(=O)NC2CCCc3ccccc32)cc1[N+](=O)[O-]` (stereo not given), the inhibition was -14.1% (inactive).

For `O=c1[nH]c(-c2ccccc2)c(-c2ccccc2)[nH]1`, the inhibition is 1.68% (inactive).

Take `Cc1c(C)c(C)c2[nH]c(=S)[nH]c2c1C`: the inhibition was -26% (inactive).

Take `CCCCNc1nc2ccccc2nc1NS(=O)(=O)c1cccs1`: the inhibition is 2.76% (inactive).

In the case of `COc1ccccc1N1CC(C(=O)NCCN2C(=O)S/C(=C\c3cccnc3)C2=O)CC1=O` (stereo not given), the inhibition is 14.4% (inactive).

As for `O=c1ccc2c(-c3ccccc3S(=O)(=O)O)c3ccc(O)c(O)c3oc-2c1O`, the inhibition was 88.1% (active).

With `Cc1cc(C)n2nc(C(=O)Oc3ccc4c(c3)OCO4)nc2n1`, the inhibition was 3.36% (inactive).

Take `COc1ccccc1C(=O)NCCC(=O)NC(C)CCc1ccccc1` (stereo not given): the inhibition was -13.4% (inactive).

As for `CCOc1ccc(N(CC(=O)NCC2CCCO2)S(=O)(=O)c2ccc(C)cc2)cc1` (stereo not given), the inhibition was -3.41% (inactive).

As to `CCN(C(=O)CSc1ncnc2sccc12)c1c(N)n(Cc2ccccc2)c(=O)[nH]c1=O`, the inhibition was 0.53% (inactive).

With `COCCn1c(SCC(=O)Nc2nc(C)cs2)nnc1C(C)C`, the inhibition is -2.37% (inactive).

As for `CCOC(=O)C(CC)/C(C)=N\NC(=O)c1cccc(C)c1` (stereo not given), the inhibition was -4.82% (inactive).

As for `O=C(O)CCn1c(Cc2ccccc2)nc2ccccc21`, the inhibition is 1.68% (inactive).

For `CCCCn1c(N)c(N(CCOC)C(=O)c2sc3ccccc3c2Cl)c(=O)[nH]c1=O`, the inhibition was -3.09% (inactive).

Turning to `COCCCNC(=O)CNC(=S)N(Cc1cc(OC)c(OC)c(OC)c1)C1CCCC1`, the inhibition was -4.92% (inactive).

Regarding `CC1CCN(C(=O)c2ccccc2NC(=O)Cc2ccccc2)CC1`, the inhibition is 2.82% (inactive).

Regarding `CC1(C)CCc2nc(SCc3ccccc3)c(C#N)cc2C1`, the inhibition was -2.93% (inactive).

As for `Cc1ccc(S(=O)(=O)C(C#N)c2nc3ccccc3nc2N2CCCC2)cc1C` (stereo not given), the inhibition was 75.8% (active).

Turning to `Cc1c(CN2CCCCC2)c(O)n(CCO)c(=O)c1C#N`, the inhibition is 18.2% (inactive).

As to `CSc1ccccc1NC(=O)c1cnc2sc(C)cn2c1=O`, the inhibition is 3.46% (inactive).

For the compound `Cc1ccc2nc(COc3ccc(N(C)S(=O)(=O)c4ccccc4)cc3)cc(=O)n2c1`, the inhibition was 42% (active).

Consider `CCCCn1c(N)c(N(CC(C)C)C(=O)c2ccc(-n3c(C)ccc3C)cc2)c(=O)[nH]c1=O`, for which the inhibition was -0.69% (inactive).

`COc1ccc(OC)c(C(C)NC(=S)Nc2ccc(S(=O)(=O)Nc3ncccn3)cc2)c1` (stereo not given): the inhibition is 5.87% (inactive).
